Source: PubChem BioAssay (EPA / NIEHS)
Active and inactive are the calls of the source. How the source made its calls: active means hit-call score of the fitted dose curve at least 0.9, where 1 is the maximum; inactive means score below 0.9.

Legend:
[1] = read-out: Transforming growth factor beta 1 (TGFb1), TGFB1 (gene 7040); experiment: BSK_KF3CT_TGFb1: BioMAP Diversity Plus: KF3CT Assay for Transforming growth factor beta 1 (TGFb1) Biomarker Activity (AID 2283072); conditions: primary human keratinocytes with fibroblasts; actives raise or lower the signal
How it was run: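 Read-out: ELISA for TGF-b1 in keratinocyte/foreskin fibroblast human skin co-culture, 24 h after dosing; bidirectional curve fit vs DMSO baseline; gain or loss of signal scored.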

[2] = read-out: C-C motif chemokine 2 (Homo sapiens) (UniProt P13500); experiment: BSK_KF3CT_MCP1: BioMAP Diversity Plus: KF3CT Assay for Monocyte Chemoattractant Protein 1 (MCP1/CCL2) Biomarker Activity (AID 2283073); conditions: primary human keratinocytes with fibroblasts; actives raise or lower the signal
How it was run: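 ELISA readout of MCP-1 after 24 h chemical dosing of a human skin primary co-culture of keratinocytes and foreskin fibroblasts. Activity was fitted in both directions against DMSO.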

[3] = read-out: urokinase plasminogen activator (uPA), PLAU (gene 5328); experiment: BSK_KF3CT_uPA: BioMAP Diversity Plus: KF3CT Assay for urokinase plasminogen activator (uPA) Biomarker Activity (AID 2283075); conditions: primary human keratinocytes with fibroblasts; actives raise or lower the signal
How it was run: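 ELISA read-out of uPA 24 h after dosing human skin keratinocytes co-cultured with foreskin fibroblasts. Signal change fitted both ways relative to DMSO; sulforhodamine B on parallel cultures marks overt cytotoxicity.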

CD40, CD40 (gene 958) [4] = experiment: BSK_LPS_CD40: BioMAP Diversity Plus: LPS Assay for CD40 Biomarker Activity (AID 2283076); conditions: primary human HUVEC with PBMC; actives raise or lower the signal
How it was run: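 Cells were dosed, incubated 24 h, then assayed for CD40 by ELISA. Gain or loss of signal was analysed relative to DMSO controls. The culture paired human umbilical vein endothelium with peripheral blood mononuclear cells.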

[5] = read-out: E-selectin (Homo sapiens) (UniProt P16581); experiment: BSK_LPS_Eselectin: BioMAP Diversity Plus: LPS Assay for Eselectin Biomarker Activity (AID 2283077); conditions: primary human HUVEC with PBMC; actives raise or lower the signal
How it was run: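 Primary human vascular co-culture (endothelium plus PBMC) was dosed with chemical, then E-selectin quantified by ELISA at 24 h. Endpoint values derive from bidirectional curve fitting relative to DMSO.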

[6] = read-out: Interleukin-8 (IL8), CXCL8 (gene 3576); experiment: BSK_LPS_IL8: BioMAP Diversity Plus: LPS Assay for Interleukin-8 (IL8) Biomarker Activity (AID 2283078); conditions: primary human HUVEC with PBMC; actives raise or lower the signal
How it was run: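 Readout is IL-8 by ELISA, taken 24 h after compounds were added to LPS-stimulated endothelial/PBMC co-cultures. Both increases and decreases relative to DMSO control were scored through bidirectional fitting.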

[7] = BSK_LPS_SRB: Viability Assessment in the BioMAP Diversity Plus: LPS Assay (AID 2283079); conditions: primary human HUVEC with PBMC;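 further: total protein by sulforhodamine B absorbance as a cytotoxicity measure; measured one day after compound addition; fitted in both directions against DMSO so loss or gain of signal counts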
How it was run: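 Readout is SRB absorbance at 560 nm (0.1% stain, TCA-fixed parallel cultures) as a total-protein cytotoxicity measure. Cells: primary human umbilical vein endothelium plus peripheral blood mononuclear cells, 24 h after chemical exposure; DMSO served as baseline.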

[8] = read-out: Interleukin-1 alpha (IL1a), IL1A (gene 3552); experiment: BSK_LPS_IL1a: BioMAP Diversity Plus: LPS Assay for Interleukin-1 alpha (IL1a) Biomarker Activity (AID 2283080); conditions: primary human HUVEC with PBMC; actives raise or lower the signal
How it was run: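 ELISA read-out of IL-1 alpha from a human primary vascular co-culture (endothelium plus PBMC) under LPS, sampled 24 hours post-dosing. Activity was fitted in both directions relative to DMSO controls.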

[9] = BSK_LPS_PGE2: BioMAP Diversity Plus: LPS Assay for Prostaglandin E2 (PGE2) Biomarker Activity (AID 2283082); conditions: primary human HUVEC with PBMC; actives raise or lower the signal
How it was run: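 ELISA read-out of PGE2 from human umbilical vein endothelial cells co-cultured with peripheral blood mononuclear cells under LPS, 24 h post-dose. Gain or loss of signal scored relative to DMSO baseline.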

[10] = read-out: Macrophage colony-stimulating factor (MCSF), CSF1 (gene 1435); experiment: BSK_LPS_MCSF: BioMAP Diversity Plus: LPS Assay for Macrophage colony-stimulating factor (MCSF) Biomarker Activity (AID 2283083); conditions: primary human HUVEC with PBMC; actives raise or lower the signal
How it was run: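 ELISA readout of M-CSF after 24 h compound exposure in a human endothelial/PBMC co-culture. Activity, in either direction, is fitted relative to DMSO vehicle.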

[11] = read-out: Tissue Factor, F3 (gene 2152); experiment: BSK_LPS_TissueFactor: BioMAP Diversity Plus: LPS Assay for Tissue Factor Biomarker Activity (AID 2283084); conditions: primary human HUVEC with PBMC; actives raise or lower the signal
How it was run: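 ELISA signal for cell-surface Tissue Factor (CD142) was read 24 h after compound dosing of an LPS-stimulated human endothelial–PBMC primary co-culture. Gain or loss of signal was scored relative to DMSO.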

[12] = read-out: Tumor necrosis factor (Homo sapiens) (UniProt P01375); experiment: BSK_LPS_TNFa: BioMAP Diversity Plus: LPS Assay for Tumour Necrosis Factor alpha (TNFa) Biomarker Activity (AID 2283085); conditions: primary human HUVEC with PBMC; actives raise or lower the signal;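 on AC50: TNFa protein level quantified by ELISA in the co-culture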
How it was run: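 HUVEC/PBMC co-culture, LPS-stimulated; 24 h post-dose; TNFa by ELISA; gain or loss of signal fitted bidirectionally vs DMSO baseline.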

[13] = read-out: Vascular cell adhesion molecule 1 (VCAM1), VCAM1 (gene 7412); experiment: BSK_LPS_VCAM1: BioMAP Diversity Plus: LPS Assay for Vascular cell adhesion molecule 1 (VCAM1) Biomarker Activity (AID 2283086); conditions: primary human HUVEC with PBMC; actives raise or lower the signal
How it was run: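 ELISA read-out of VCAM-1 at 24 h post-dosing in an LPS-driven HUVEC/PBMC primary human co-culture; gain or loss of signal fitted bidirectionally against DMSO baseline. Cytotoxicity tracked in parallel cultures by SRB total-protein staining.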

CD38, CD38 (gene 952) = experiment: BSK_SAg_CD38: BioMAP Diversity Plus: SAg Assay for CD38 Biomarker Activity (AID 2283087); conditions: primary human HUVEC with PBMC; actives raise or lower the signal
How it was run: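 Measures CD38 on a human endothelial/PBMC co-culture driven by SEB and TSST-1, 24 h after compound exposure, using ELISA with fluorescence detection; DMSO defines baseline for bidirectional curve fitting.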

CD40, CD40 (gene 958) [14] = experiment: BSK_SAg_CD40: BioMAP Diversity Plus: SAg Assay for CD40 Biomarker Activity (AID 2283088); conditions: primary human HUVEC with PBMC; actives raise or lower the signal
How it was run: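 Compounds were dosed onto a human primary endothelial–PBMC co-culture, and after 24 h CD40 was quantified by ELISA using a fluorescence signal. Activity in either direction was fitted relative to DMSO.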

CD69, CD69 (gene 969) = experiment: BSK_SAg_CD69: BioMAP Diversity Plus: SAg Assay for CD69 Biomarker Activity (AID 2283089); conditions: primary human HUVEC with PBMC; actives raise or lower the signal
How it was run: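 Primary human vascular co-culture (umbilical vein endothelium with peripheral blood mononuclear cells) exposed to test chemical for 24 h. CD69 levels quantified by fluorescence ELISA; DMSO served as negative control for bidirectional fitting.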

[15] = read-out: Monocyte Chemoattractant Protein-1 (MCP1), CCL2 (gene 6347); experiment: BSK_SAg_MCP1: BioMAP Diversity Plus: SAg Assay for Monocyte Chemoattractant Protein-1 (MCP1) Biomarker Activity (AID 2283090); conditions: primary human HUVEC with PBMC; actives raise or lower the signal
How it was run: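 Values derive from bidirectional fitting of ELISA-measured MCP1 against DMSO controls. Readings were taken 24 h after dosing human vascular endothelial cells co-cultured with peripheral blood mononuclear cells under superantigen stimulation.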

[16] = read-out: E-selectin (Homo sapiens) (UniProt P16581); experiment: BSK_SAg_Eselectin: BioMAP Diversity Plus: SAg Assay for Eselectin Biomarker Activity (AID 2283091); conditions: primary human HUVEC with PBMC; actives raise or lower the signal
How it was run: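 Co-culture: HUVEC + PBMC. Dose compound; 24 h. ELISA for E-selectin. Bidirectional fit vs DMSO.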

[17] = read-out: Monocyte Chemoattractant Protein-1 (MCP1), CCL2 (gene 6347); experiment: BSK_LPS_MCP1: BioMAP Diversity Plus: LPS Assay for Monocyte Chemoattractant Protein-1 (MCP1) Biomarker Activity (AID 2283081); conditions: primary human HUVEC with PBMC; actives raise or lower the signal
How it was run: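 Human endothelial–PBMC co-cultures were dosed with chemical, then LPS-driven MCP-1 levels were quantified by ELISA at 24 h. Activity in either direction was fitted versus DMSO negative control.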

Measured: AC50

Sequence of Tumor necrosis factor (Homo sapiens) (P01375 whole entry, looked up): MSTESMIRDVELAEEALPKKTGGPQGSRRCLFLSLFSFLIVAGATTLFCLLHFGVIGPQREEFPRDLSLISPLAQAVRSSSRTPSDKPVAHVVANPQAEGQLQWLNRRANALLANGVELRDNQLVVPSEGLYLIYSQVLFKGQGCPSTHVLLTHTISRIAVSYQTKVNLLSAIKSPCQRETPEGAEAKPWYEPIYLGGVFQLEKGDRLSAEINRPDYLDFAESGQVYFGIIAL
Sequence of E-selectin (Homo sapiens) (P16581 whole entry, looked up): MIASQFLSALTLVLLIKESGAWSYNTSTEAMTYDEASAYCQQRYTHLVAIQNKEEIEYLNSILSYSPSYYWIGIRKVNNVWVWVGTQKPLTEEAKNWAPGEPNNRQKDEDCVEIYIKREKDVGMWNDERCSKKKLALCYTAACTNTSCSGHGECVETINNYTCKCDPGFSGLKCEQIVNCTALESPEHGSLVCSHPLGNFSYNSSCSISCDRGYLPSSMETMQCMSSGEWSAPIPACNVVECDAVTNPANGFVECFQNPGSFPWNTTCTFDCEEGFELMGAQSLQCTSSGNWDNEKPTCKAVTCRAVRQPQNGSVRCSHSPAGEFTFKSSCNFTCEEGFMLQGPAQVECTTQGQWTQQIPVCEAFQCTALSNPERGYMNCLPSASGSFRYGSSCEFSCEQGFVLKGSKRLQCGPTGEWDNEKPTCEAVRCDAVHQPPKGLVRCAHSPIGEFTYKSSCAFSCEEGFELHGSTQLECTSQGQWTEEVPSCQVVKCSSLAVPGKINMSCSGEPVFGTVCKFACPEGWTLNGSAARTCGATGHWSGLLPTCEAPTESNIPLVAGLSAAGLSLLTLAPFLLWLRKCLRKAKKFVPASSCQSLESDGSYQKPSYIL

CCCCCCC(=O)OCC
not listed: [17]
inactive: all other assays above

CC(C)(C)c1cc(O)c(C(C)(C)C)cc1O
active: [5] 7.72 µM | [6] 1.39 µM | [12] 1.43 µM | [13] 8.05 µM | CD40, CD40 (gene 958) [14] 11.7 µM | [15] 5.94 µM | [16] 7.31 µM
not listed: [9] | CD69, CD69 (gene 969)
inactive: all other assays above

C=CCc1ccc(O)c(OC)c1
active: [16] 4.26 µM
not listed: [9] | [17]
inactive: all other assays above

CCCCCCCCCCCC(=O)OC
not listed: [9] | [17]
inactive: all other assays above
